# Where “and” joins values, the source holds several entries; their conditions need not be identical. Equal values may be shown once. Values without a mark were called inactive. Inconclusive results are not listed. Where a call stands in place of a potency, no number is given. Calls of active or inactive are those of the source. Unless noted, the call rests on the fitted dose curve; in most records, active means well fitted curve in the direction sought with a large enough effect; inconclusive means small, poorly fitted or top-dose-only effect, or another doubt; inactive means no such curve, though single readings can be large; an effect the other way counts as inactive or inconclusive.
# Key:
# [1] = target: Voltage-gated inwardly rectifying potassium channel KCNH2 (Homo sapiens) (UniProt Q12809); experiment: qHTS Assay for Small Molecule Inhibitors of the Human hERG Channel Activity (AID 588834);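 further: lower thallium flux fluorescence means stronger hERG block; nearly all actives have a fitted effect of over 50% in size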; further: potency means the concentration at half of the fitted maximal effect; on activity change, negative = inhibition: top concentration of the series differs between compounds
# How it was run: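 Step 1: BacMam hERG transduction of U2OS, 4 hrs RT. Step 2: overnight 37 °C, plate 2000 cells/well, 4 hr. Step 3: FluxOR load, compound 10 min, stimulate, read fluorescence.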
# [2] = target: Luciferin 4-monooxygenase (Photinus pyralis) (UniProt P08659); experiment: Biochemical firefly luciferase enzyme assay for NPC (AID 624030); further: nearly all actives have a fitted effect of over 70% in size; further: potency means the concentration at half of the fitted maximal effect;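 on activity change, negative = inhibition: purified P. pyralis luciferase at 10 nM with luciferin and ATP substrate; series mostly up to about 59 µM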
# How it was run: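 Counter-screen for direct inhibition of the luciferase enzyme by approved-drug library compounds, run at 10 nM enzyme in 50 mM Tris acetate (final). Luminescence was read within 5 min of enzyme-buffer addition and normalized to PTC124 versus DMSO (0%).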
# [3] = S16 Schwann cell PMP22 intronic element firefly luciferase assay (AID 624032); further: nearly all actives have a fitted effect of over 30% in size; further: potency means the concentration at half of the fitted maximal effect; on activity change, negative = inhibition: series mostly up to about 58 µM
# How it was run: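 Rat S16 Schwann cells stably carrying a PMP22 intronic element-driven Fluc reporter were seeded overnight, then exposed to compounds for 24 h at 37 °C. Luminescence was normalized to PTC124 (positive control) and DMSO (0% activity).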
# [4] = S16 Schwann cell PMP22 intronic element beta-lactamase assay (AID 624044; calls by dose curve; further: nearly all actives have a fitted effect of over 15% in size)
# How it was run: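 Beta-lactamase reporter under a PMP22 intronic regulatory element in stable S16 rat Schwann cells; 24 h compound exposure. 460 nm blue signal normalized between DMSO (0%) and potassium clavulanate, with 535 nm FRET tracking viability; curves classed by r2 and response.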
# [5] = S16 Schwann cell viability assay (CellTiter-Glo assay) (AID 624031);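 further: native untransfected S16 rat Schwann cells; cellular ATP luminescence as a viability measure; series mostly up to about 58 µM; nearly all actives have a fitted effect of over 70% in size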
# How it was run: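 Following overnight culture in 10% FBS DMEM, parental S16 rat Schwann cells are dosed for 24 h at 37 °C. Viability is read as CellTiter-Glo luminescence and expressed as % activity relative to DMSO (0%) and no-cell wells.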
# [6] = target: Glutaminase kidney isoform, mitochondrial (Homo sapiens) (UniProt O94925); experiment: qHTS for Inhibitors of Glutaminase (GLS): LOPAC Validation (AID 624146);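 further: glutamate product detected by oxidase and peroxidase coupled Amplex red fluorescence gain; series mostly up to about 46 µM; nearly all actives have a fitted effect of over 60% in size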
# How it was run: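 Glutamate formation by hKGA was monitored fluorometrically using coupled glutamate oxidase, HRP and Amplex Red. Substrate was added as 1 mM L-glutamine solution; incubation was 30 min at RT after an initial read.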
# [7] = target: Glucagon-like peptide 1 receptor (Homo sapiens) (UniProt P43220); experiment: qHTS of GLP-1 Receptor Agonists: LOPAC Validation (AID 624148);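 further: higher luminescence signal means agonism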
# How it was run: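 HEK293 cells stably co-expressing a cAMP-responsive luciferase reporter and a hypersensitive GLP-1R were plated 12 h at 37 °C and exposed to compounds for 4-6 hr at 37 °C, 5% CO2. Luminescence was read 12 min after adding detection reagent.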
# [8] = qHTS of Nrf2 Activators: LOPAC Validation (AID 624149)
# How it was run: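 Following overnight seeding in 5% FBS OPTI-MEM, AREc32_Fluc cells receive compounds for a 24 hr incubation at 37 deg C with 5% CO2. Steady-Glo is added, and after 30 min at RT luminescence is recorded.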
# [9] = HTS Assay for Allosteric Antagonists of the Human D2 Dopamine Receptor: Hit Validation in HTRF (AID 624455); further: potency means the concentration at half of the fitted maximal effect;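 further: stable D1 dopamine receptor cell line scored for blocking the D1 response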
# How it was run: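 Validation of hits used D1 receptor stably expressed in cells with HTRF detection of response inhibition; origin screen measured calcium flux following EC80 dopamine in a force-coupled, inducible Hek293 Trex D2 cell line.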
# [10] = qHTS of Trypanosoma Brucei Inhibitors: LOPAC Validation (AID 624147)
# How it was run: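 Glycolytic pyruvate kinase of T. brucei was incubated with substrate, test compound and 130 uM ADP for 45 minutes at room temperature. Luminescent Kinase-Glo Plus signal was measured after 10 minutes.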
# Sequence of Glutaminase kidney isoform, mitochondrial (Homo sapiens) (O94925 whole entry, looked up, canonical isoform): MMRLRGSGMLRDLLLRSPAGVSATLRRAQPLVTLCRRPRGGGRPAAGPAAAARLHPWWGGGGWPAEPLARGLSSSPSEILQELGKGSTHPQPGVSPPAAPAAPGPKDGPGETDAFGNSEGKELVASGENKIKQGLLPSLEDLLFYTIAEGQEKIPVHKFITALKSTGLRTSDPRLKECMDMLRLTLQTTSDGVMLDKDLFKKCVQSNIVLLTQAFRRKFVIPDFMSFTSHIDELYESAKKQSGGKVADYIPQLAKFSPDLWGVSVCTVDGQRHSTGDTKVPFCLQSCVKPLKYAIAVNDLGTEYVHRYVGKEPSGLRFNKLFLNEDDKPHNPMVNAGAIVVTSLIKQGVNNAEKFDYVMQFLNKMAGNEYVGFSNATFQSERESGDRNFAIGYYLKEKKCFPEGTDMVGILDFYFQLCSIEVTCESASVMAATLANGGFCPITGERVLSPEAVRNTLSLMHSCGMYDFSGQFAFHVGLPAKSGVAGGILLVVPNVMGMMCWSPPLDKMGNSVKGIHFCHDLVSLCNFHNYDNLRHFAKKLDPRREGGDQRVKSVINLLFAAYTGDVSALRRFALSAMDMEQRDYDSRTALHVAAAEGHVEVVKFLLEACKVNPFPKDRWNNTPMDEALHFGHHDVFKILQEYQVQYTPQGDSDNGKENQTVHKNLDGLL
# Sequence of Luciferin 4-monooxygenase (Photinus pyralis) (P08659 whole entry, looked up): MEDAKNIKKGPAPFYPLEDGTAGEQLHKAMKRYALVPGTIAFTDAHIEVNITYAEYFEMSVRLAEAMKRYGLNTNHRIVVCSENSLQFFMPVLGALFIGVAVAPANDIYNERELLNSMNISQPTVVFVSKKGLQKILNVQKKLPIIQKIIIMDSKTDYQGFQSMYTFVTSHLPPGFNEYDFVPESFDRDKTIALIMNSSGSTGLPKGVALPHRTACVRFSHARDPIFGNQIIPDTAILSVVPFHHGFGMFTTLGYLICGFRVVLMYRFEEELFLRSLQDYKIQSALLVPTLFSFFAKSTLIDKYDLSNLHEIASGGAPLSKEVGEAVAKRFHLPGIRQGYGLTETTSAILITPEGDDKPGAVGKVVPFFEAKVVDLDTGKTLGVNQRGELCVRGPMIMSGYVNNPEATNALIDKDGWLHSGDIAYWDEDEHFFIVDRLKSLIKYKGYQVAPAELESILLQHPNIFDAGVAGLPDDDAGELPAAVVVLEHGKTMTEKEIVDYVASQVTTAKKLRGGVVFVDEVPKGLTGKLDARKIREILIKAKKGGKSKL
# Sequence of Voltage-gated inwardly rectifying potassium channel KCNH2 (Homo sapiens) (Q12809 whole entry, looked up): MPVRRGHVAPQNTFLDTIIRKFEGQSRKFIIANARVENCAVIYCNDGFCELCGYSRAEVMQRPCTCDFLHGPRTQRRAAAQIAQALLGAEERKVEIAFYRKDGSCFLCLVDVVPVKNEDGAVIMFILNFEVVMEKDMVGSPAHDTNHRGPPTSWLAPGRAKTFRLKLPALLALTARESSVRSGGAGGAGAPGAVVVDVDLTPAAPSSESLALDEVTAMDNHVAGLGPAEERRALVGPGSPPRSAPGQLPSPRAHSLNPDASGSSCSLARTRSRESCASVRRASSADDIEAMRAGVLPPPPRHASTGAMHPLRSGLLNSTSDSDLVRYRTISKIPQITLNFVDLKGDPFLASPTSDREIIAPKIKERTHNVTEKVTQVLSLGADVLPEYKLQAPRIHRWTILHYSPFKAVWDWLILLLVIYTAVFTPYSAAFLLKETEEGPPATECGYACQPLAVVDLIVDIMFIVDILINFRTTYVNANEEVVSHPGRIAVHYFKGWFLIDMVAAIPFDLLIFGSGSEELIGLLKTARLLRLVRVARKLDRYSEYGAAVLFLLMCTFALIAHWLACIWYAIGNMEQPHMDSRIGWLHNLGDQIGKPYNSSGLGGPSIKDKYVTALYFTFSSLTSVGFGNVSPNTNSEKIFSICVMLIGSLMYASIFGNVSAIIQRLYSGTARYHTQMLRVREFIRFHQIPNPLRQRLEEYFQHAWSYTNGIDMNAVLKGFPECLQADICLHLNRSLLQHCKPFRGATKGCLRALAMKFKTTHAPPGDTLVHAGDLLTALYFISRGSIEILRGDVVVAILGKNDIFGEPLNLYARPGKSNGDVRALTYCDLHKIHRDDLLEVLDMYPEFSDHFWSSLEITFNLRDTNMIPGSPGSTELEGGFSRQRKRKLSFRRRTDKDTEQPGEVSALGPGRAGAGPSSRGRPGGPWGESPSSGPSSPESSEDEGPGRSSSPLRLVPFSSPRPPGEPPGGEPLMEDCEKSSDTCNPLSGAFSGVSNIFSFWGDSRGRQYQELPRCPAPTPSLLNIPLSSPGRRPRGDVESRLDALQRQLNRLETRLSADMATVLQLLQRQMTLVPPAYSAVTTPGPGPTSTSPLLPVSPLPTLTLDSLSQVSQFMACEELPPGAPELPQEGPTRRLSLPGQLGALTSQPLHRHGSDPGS
# Sequence of Glucagon-like peptide 1 receptor (Homo sapiens) (P43220 whole entry, looked up): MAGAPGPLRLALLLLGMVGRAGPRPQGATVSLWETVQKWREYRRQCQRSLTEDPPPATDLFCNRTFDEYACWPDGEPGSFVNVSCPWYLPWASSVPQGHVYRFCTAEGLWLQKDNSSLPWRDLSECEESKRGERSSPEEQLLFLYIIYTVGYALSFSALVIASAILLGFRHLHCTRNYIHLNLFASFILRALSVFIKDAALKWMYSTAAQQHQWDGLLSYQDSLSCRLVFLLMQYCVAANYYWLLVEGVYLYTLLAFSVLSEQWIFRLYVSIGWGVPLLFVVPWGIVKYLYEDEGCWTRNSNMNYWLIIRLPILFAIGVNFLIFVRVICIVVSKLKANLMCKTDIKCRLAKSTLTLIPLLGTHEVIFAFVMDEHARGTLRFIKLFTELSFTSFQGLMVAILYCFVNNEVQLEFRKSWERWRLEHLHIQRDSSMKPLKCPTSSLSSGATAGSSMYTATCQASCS
smiles,measurement,setting,value
CCC1(CC)C(=O)C=CNC1=O,Potency,[1],inactive
same,Potency,[2],inactive
same,Potency,[3],inactive
CN1C(=O)NC(=O)C(C)(C2=CCCCC2)C1=O (centres undefined),Potency,[1],inactive
same,Potency,[2],inactive
same,Potency,[3],inactive
C[C@@H](N)[C@@H](O)c1ccccc1,Potency,[1],inactive
O=C(O)/C=C\C(=O)O,Potency,[1],inactive
CCC1(c2ccccc2)C(=O)N(COC)C(=O)N(COC)C1=O,Potency,[1],inactive
same,Potency,[2],inactive
same,Potency,[3],inactive
CC(C)(C)NCC(O)c1cc(Cl)c(N)c(C(F)(F)F)c1 (centres undefined),Potency,[1],inactive
same,Potency,[2],inactive
same,Potency,[3],inactive
CN1CCC(O)(c2ccc(F)cc2)C(C(=O)c2ccc(F)cc2)C1 (centres undefined),Potency,[1],14.1 µM (active)
same,Potency,[2],inactive
same,Potency,[3],inactive
same,outcome,[4],inactive
CC(C)=CC1C(C(=O)OCN2C(=O)C3=C(CCCC3)C2=O)C1(C)C (centres undefined),Potency,[1],20 µM (active)
same,Potency,[2],inactive
same,outcome,[5],inactive
same,outcome,[4],inactive
CN1C(=O)CC(=O)N(c2ccccc2)c2cc(Cl)ccc21,Potency,[1],inactive
same,Potency,[2],inactive
same,Potency,[3],inactive
C=CCN1C[C@H](C)N([C@H](c2ccc(C(=O)N(CC)CC)cc2)c2cccc(OC)c2)C[C@H]1C,Potency,[1],3.98 µM (active)
same,Potency,[2],inactive
CNC(C)(C)Cc1ccccc1,Potency,[1],inactive
same,Potency,[2],inactive
same,Potency,[3],inactive
NNc1ccccc1,Potency,[1],inactive
same,Potency,[2],inactive
same,Potency,[3],inactive
COc1c2c(cc3c1OCO3)CCN(C)C2,Potency,[1],inactive
same,Potency,[2],inactive
same,Potency,[3],inactive
O=C(CCCN1CCC2(CC1)C(=O)NCN2c1ccccc1)c1ccc(F)cc1,Potency,[1],1.78 µM (active) and 1 µM (active)
same,Potency,[2],inactive
same,outcome,[5],inactive
same,Potency,[3],inactive
same,outcome,[4],inactive
same,Potency,[6],inactive
same,outcome,[7],inactive
same,outcome,[8],inactive
same,Potency,[9],inactive
C=C(C)[C@H]1CN[C@H](C(=O)O)[C@H]1CC(=O)O,Potency,[1],inactive
same,Potency,[2],inactive
same,Potency,[3],inactive
same,Potency,[6],inactive
same,outcome,[10],inactive
same,outcome,[7],inactive
same,outcome,[8],inactive
same,Potency,[9],inactive
NC(=O)c1cc([N+](=O)[O-])cc([N+](=O)[O-])c1,Potency,[1],inactive
same,Potency,[2],inactive
same,outcome,[4],inactive
O=C(N/N=C/c1ccc([N+](=O)[O-])o1)c1cc([N+](=O)[O-])cc([N+](=O)[O-])c1O,Potency,[1],inactive
same,Potency,[2],36.1 µM (active)
same,Potency,[3],inactive
same,outcome,[4],inactive
CCCCCCCCCC(=O)O[C@H]1CC[C@H]2[C@@H]3CCC4=CC(=O)CC[C@@H]4[C@H]3CC[C@]12C,Potency,[1],inactive
same,Potency,[2],inactive
same,Potency,[3],inactive
same,outcome,[4],inactive
CN1C(=O)CCS(=O)(=O)C1c1ccc(Cl)cc1 (centres undefined),Potency,[1],inactive
same,Potency,[2],inactive
same,Potency,[3],inactive
same,Potency,[6],inactive
same,outcome,[10],inactive
same,outcome,[7],inactive
same,outcome,[8],inactive
same,Potency,[9],inactive
COc1cccc([C@@]2(O)CCCC[C@@H]2CN(C)C)c1,Potency,[1],inactive
same,Potency,[2],inactive
same,Potency,[3],inactive
same,outcome,[4],inactive
C[C@](O)(CS(=O)(=O)c1ccc(F)cc1)C(=O)Nc1ccc(C#N)c(C(F)(F)F)c1,Potency,[1],inactive
same,Potency,[2],inactive
same,Potency,[3],16.1 µM (active)
Cc1nnc2n1-c1ccc(Cl)cc1C(c1ccccc1)=NC2,Potency,[1],inactive
same,Potency,[2],inactive
same,Potency,[3],inactive
same,outcome,[4],inactive
COc1ccc2c(c1)C13CCCC[C@@H]1C(C2)N(C)CC3 (some centres undefined),Potency,[1],inactive
same,Potency,[2],inactive
same,Potency,[3],inactive
same,outcome,[4],inactive
CN=C1CN(O)C(c2ccccc2)=c2cc(Cl)ccc2=N1,Potency,[1],inactive
CC(C)(C)NCC(O)c1ccccc1Cl (centres undefined),Potency,[1],inactive
same,Potency,[2],inactive
same,outcome,[5],inactive
same,Potency,[3],inactive
same,Potency,[6],inactive
same,outcome,[10],inactive
same,outcome,[8],inactive
same,Potency,[9],inactive
c1ccc2c(c1)sc1ccccc12,Potency,[1],inactive
same,outcome,[5],inactive
same,Potency,[3],inactive
O=C1CN=C(c2ccccc2)c2cc([N+](=O)[O-])ccc2N1,Potency,[1],inactive
same,Potency,[2],inactive
same,Potency,[3],inactive
same,outcome,[4],inactive
Clc1ccc2c(c1)C(c1ccccc1)=NCc1nncn1-2,Potency,[1],inactive
same,Potency,[2],inactive
same,Potency,[3],inactive
same,outcome,[4],inactive
COP(=S)(OC)Oc1ccc(S(=O)(=O)N(C)C)cc1,Potency,[1],inactive
same,Potency,[2],inactive
same,Potency,[3],inactive
same,outcome,[4],inactive
O=C1OC(c2ccc(O)c(S(=O)(=O)O)c2)(c2ccc(O)c(S(=O)(=O)O)c2)c2c(Br)c(Br)c(Br)c(Br)c21,Potency,[1],inactive
same,Potency,[2],28.7 µM (active)
same,Potency,[3],inactive
same,outcome,[4],inactive
COC1CC(=C(c2cccs2)c2cccs2)C[N+](C)(C)C1 (centres undefined),Potency,[1],inactive
same,Potency,[2],inactive
same,Potency,[3],inactive
NC1=NC(=O)C(c2ccccc2)O1 (centres undefined),Potency,[1],inactive
CCCCC/C=C\C/C=C\C/C=C\C/C=C\CCCC(=O)NCC(=O)O,Potency,[1],inactive
same,"activity change, negative = inhibition",[2],-1.65% [at 5.2 µM]
same,"activity change, negative = inhibition",[3],-9.07% [at 5.34 µM]
same,Potency,[6],inactive
same,outcome,[10],inactive
same,outcome,[7],inactive
same,outcome,[8],inactive
same,Potency,[9],inactive
CCN[C@@H](C)Cc1ccccc1,Potency,[2],inactive
O=C(Nc1ccc(Br)cc1)c1cc(Br)cc(Br)c1O,Potency,[2],11.4 µM (active)
same,Potency,[3],inactive
same,outcome,[4],inactive
CCN(CC)CCc1c[nH]c2ccccc12,Potency,[2],inactive
CCN(CC)C(=O)[C@@H]1C=C2c3cccc4[nH]cc(c34)C[C@H]2N(C)C1,Potency,[2],inactive
c1ccc(CN2CCNCC2)cc1,Potency,[2],inactive
O=C(O[C@H]1CN2CCC1CC2)N1CCc2ccccc2[C@@H]1c1ccccc1,Potency,[3],inactive
Cn1c(=O)c2[nH]cnc2n(C)c1=O,Potency,[3],inactive
CC(C)C[C@H]1C(=O)N2CCC[C@H]2[C@]2(O)O[C@](NC(=O)[C@@H]3C=C4c5cccc6[nH]c(Br)c(c56)C[C@H]4N(C)C3)(C(C)C)C(=O)N12,Potency,[9],3.26 µM (active)
CC(Cc1ccccc1)NCCn1cnc2c1c(=O)n(C)c(=O)n2C (centres undefined),Potency,[2],inactive
O=C1Nc2ccc(Cl)cc2C(c2ccccc2Cl)=NC1O (centres undefined),Potency,[2],inactive
same,Potency,[3],inactive
same,outcome,[4],inactive
CC(NC(C)(C)C)C(=O)c1cccc(Cl)c1 (centres undefined),Potency,[6],inactive
same,outcome,[10],inactive
same,outcome,[7],inactive
same,outcome,[8],inactive
same,Potency,[9],inactive
CN1C(=O)COc2c(C(=O)NC3CN4CCC3CC4)cc(Cl)cc21 (centres undefined),Potency,[2],inactive
same,Potency,[3],inactive
Cc1ncsc1CCCl,Potency,[2],inactive
same,Potency,[3],inactive
same,Potency,[6],inactive
same,outcome,[10],inactive
same,outcome,[7],inactive
same,outcome,[8],inactive
same,Potency,[9],inactive
CC(C)(C)c1ccc(O)cc1,Potency,[2],inactive
same,Potency,[3],inactive
O=c1oc2ccccc2c(O)c1Cc1c(O)c2ccccc2oc1=O,Potency,[2],inactive
same,Potency,[3],inactive
COc1cc(CC(C)N)cc(OC)c1OC (centres undefined),Potency,[2],inactive
O=C1Nc2ccc(Cl)cc2C(c2ccccc2)=NC1O (centres undefined),Potency,[2],inactive
same,outcome,[5],inactive
same,Potency,[3],inactive
same,outcome,[4],inactive

# Source: PubChem BioAssay (NCATS)
